Assay results taken from PubChem BioAssay AID624483 (NMMLSC, 2012).
Hit rate of the full screen: of about 360,000 compounds, about 11,000 (3.1%) were called active. Another 2% or so got no clear call; they are omitted. Shown is part of a subset that was picked to be rich in actives. Values without a mark were called inactive. Cut-off read from the data, not from the text of the source: active = fluorescence intensity above about 16000; inconclusive = no clear call, values can overlap the other calls; inactive = below that.

Assay: compound fluorescence in toxin protease inhibitor counterscreen, primary screen, artefact control for toxin protease inhibitor project, biochemical, multiplex microsphere, HTS (AID 624483)
Settings: compound autofluorescence counterscreen, microsphere flow cytometry; hits give high values

Structure (SMILES)	fluorescence intensity
O=S(=O)(NCCNS(=O)(=O)c1ccccc1)c1ccccc1	22900 (active)
CS(=O)(=O)c1ccc2c(c1)SC1=NC(=O)/C(=C/c3ccco3)C(=N)N12	20000 (active)
O=C(O)c1cccnc1Sc1ncnc2sc3c(c12)CCC3	4510
COc1cccc(N(CC(=O)N2CCc3ccccc3C2)S(C)(=O)=O)c1	22900 (active)
Cc1ccc2c(O)c(Cc3ccccc3)c(=O)[nH]c2n1	3740
CSc1ccccc1C(=O)NCc1ccccc1	3280
N=c1c2c3c(sc2ncn1CCCN1CCOCC1)CCCCC3	6250
CCCCn1nnnc1C(c1cc2ccccc2o1)N(C)Cc1ccc(Cl)c(Cl)c1 (stereo not drawn)	5870
CCOc1cc(-c2cc(-c3ccc(OC)cc3)nc(N)c2C#N)ccc1O	24300 (active)
Cc1ccccc1C1=NC(C(F)(F)F)(C(F)(F)F)c2c(n(-c3ccc(F)cc3)c(=O)[nH]c2=O)N1	10500
COC(=O)c1ccc(NC(=O)c2cc3c(CO)cnc(C)c3oc2=Nc2cccc(C(N)=O)c2)cc1	2910
CCOc1ccc2c(c1)cc(CN(C(=O)CC)C1CCCCC1)c1nnnn12	3990
O=C(Nc1cccc(NC(=O)c2ccco2)c1)c1cnccn1	23700 (active)
Fc1ccc2nc(-c3ccccc3)nc(SCc3nnc(-c4ccccc4)o3)c2c1	4280
NS(=O)(=O)c1ccc(CCNC(=O)c2ccc(Cl)c(S(=O)(=O)N3CCCCCC3)c2)cc1	4250
O=C(CCCN1C(=O)c2ccccc2C1=O)Oc1ccc(Cl)cc1	2140
CC1(C(=O)NS(=O)(=O)C2CC2)CCCN(C(=O)CSc2ccccc2)C1 (stereo not drawn)	3670
Clc1ccccc1Nc1nc(NCc2cccs2)nc2ccsc12	2970
CCN(CC)C(=O)CSc1nnc(-c2cnccn2)n1-c1ccc(C)cc1	23200 (active)
CCCCCCSc1nsc(N)n1	6410
COc1ccc(C(C)(O)c2nc(-c3cc(F)cc(F)c3)cs2)cc1 (stereo not drawn)	3820
COc1ccc(NC(=O)CCCN2C(=O)C(c3ccccc3)Oc3cccnc32)cc1 (stereo not drawn)	5260
O=C(Nc1ccc2sc3ccccc3c(=O)c2c1)c1ccccc1Cl	2540
CCc1nc2c(OCCOc3ccccc3)cccn2c1N(C=O)Cc1ccc(OC)cc1	3280
Cc1nn(Cc2ccc(C(=O)N3N=C(C(F)F)CC3(O)C(F)F)cc2)c(C)c1[N+](=O)[O-] (stereo not drawn)	20600 (active)

Structure (SMILES)	fluorescence intensity
CCCCc1c(-c2ccc(Cl)cc2)ncn1CCc1ccccc1OC	6340
Cc1ccccc1-c1nc(NC(C)C)nc2cc(-c3ccccc3)sc12	2960
COC(=O)[C@]12CCCCC=C1N(Cc1ccco1)C(=O)[C@H](CC(=O)NCCCCc1ccccc1)C2	5100
CCc1sc(C(=O)N2CCN(CC(=O)Nc3cccc(F)c3)CC2)cc1C	3730
COc1ccccc1C1C(C(N)=O)=C(C)Nc2nc(CCCO)nn21 (stereo not drawn)	3450
COc1cc(C2C3C(=O)N(c4ccccc4)C(=O)C3ON2c2ccccc2)ccc1O (stereo not drawn)	3690
Cc1ccc(N2C(=O)CC(Nc3cccc4ccccc34)C2=O)cc1 (stereo not drawn)	3720
O=C(CC1NCCNC1=O)Nc1cc(Cl)cc(Cl)c1 (stereo not drawn)	7460
Cc1ccc(-c2csc(SCC(=O)Nc3cc(C)on3)n2)cc1	17800 (active)
O=C(c1ccc(CN2CCOCC2)cc1)N1CCN(c2ccccc2F)CC1	3620
COC(=O)[C@]12CCCCC=C1N(CCC1=CCCCC1)C(=O)[C@H](CC(=O)N1CCSCC1)C2	5780
CC(=O)NC(c1cccs1)c1cc(Br)c2cccnc2c1O (stereo not drawn)	3590
CC1CN(C(=O)c2ccc([N+](=O)[O-])s2)CC(C)O1 (stereo not drawn)	6540
CCOC(=O)C1=C(COC(=O)[C@H](C)NS(=O)(=O)c2ccccc2F)NC(=O)NC1C (stereo partly drawn)	3650
CCOC(=O)c1ccc(NC(=O)c2ccc(NC(=O)C3CCCO3)cc2)cc1 (stereo not drawn)	3420
COc1ccc(-n2ncc3c(N4CCCc5ccccc54)ncnc32)cc1	11300
CCOC(=O)c1cc2c(ccn2C)n1CC(=O)N1CCC(C)CC1	4040
COc1ccc(-c2cc(NC=O)c3ncc(-c4cccc(C(=O)N(C)C)c4)n3c2)c(OC)c1	3580
C[C@@H]1NC(=O)[C@@]2(C)[C@@H](c3ccccc3)[C@H]3COc4ccccc4[C@@H]3N2C1=O	3420
O=C(CN1CCN(c2ccc(F)cc2)CC1)Nc1cccc(C(F)(F)F)c1	2100
COc1ccc(S(=O)(=O)N2CCC(C(=O)NCc3ccco3)CC2)cc1C	3590
O=C(CSc1nc2ccccc2c(=O)n1Cc1ccc(F)cc1)NCC1CCCO1 (stereo not drawn)	6760
Nc1c(-c2ccccc2)nnn1Cc1ccccc1	5560
COc1ccc(C2=NS(=O)(=O)N(C)C(C(=O)N3CCCCC3)=C2)cc1	5200
Cc1cc(C)n2nc(C(=O)N3CCN(Cc4ccc5c(c4)OCO5)CC3)nc2n1	4210

Structure (SMILES)	fluorescence intensity
Cc1ccc(NC(=O)CSc2nnc(COc3ccccc3C)o2)cc1	3160
Clc1ccc(C[n+]2cc(-c3ccccc3)n3c2CCC3)cc1	3590
CCc1nc2oc3ccccc3c(=O)c2c(=O)n1Cc1ccc(OC)cc1	17100 (active)
Cc1ccc(-n2nc(N)c3c(=O)oc(N(C)C)nc32)cc1	23400 (active)
CC(=O)NC(C)(C)C1CC=C(C)/C(=N\O)C1 (stereo not drawn)	17100 (active)
Cc1ccc(C(=O)Nc2nnc(-c3ccncc3)s2)o1	20300 (active)
O=C(O)C(c1cccs1)C1(O)CCCCC1 (stereo not drawn)	3860
Cc1cccc(C)c1N1CCN(S(=O)(=O)N2CCOCC2)CC1	23800 (active)
CCOc1ccc(N(CC(=O)Nc2cccc(OC)c2)S(C)(=O)=O)cc1	4460
COc1cc(C2C(C(=O)OCCC#N)=C(C)NC3=C2S(=O)(=O)c2ccccc23)cc(OC)c1OC (stereo not drawn)	9630
O=C1NC(O)CCN1C1CC(O)C(CO)O1 (stereo not drawn)	6570
COCCNS(=O)(=O)c1cc(Br)ccc1OC	24900 (active)
Cc1c(Br)cc(C(=O)N2CCCCCC2)c(C)c1C	4200
CN1OC[C@@H]2CN(S(=O)(=O)c3cccc(C(F)(F)F)c3)[C@H](c3ccc(-c4cc5ccccc5o4)cc3)C[C@@H]21	3760
CCOc1ccc(NC(=O)c2ccccc2NS(C)(=O)=O)cc1	9540
Nn1c(Cc2cccc3ccccc23)nnc1SCC(=O)N1CC(=O)Nc2ccccc21	3230
N=c1c2c3c(sc2nc2n1CCCCC2)CCCC3	2860
Cc1ccc(S(=O)(=O)N2CCC(C(=O)OCC(=O)N3CC(=O)Nc4ccccc43)CC2)cc1	23100 (active)
COc1nc(Oc2ccc(=O)n(C)n2)nc(N(C)C)n1	2790
COc1ccc(Cl)cc1NC(=O)c1oc(C)nc1C	11300
COc1ccc(-n2ncc3c(N4CCc5ccccc54)ncnc32)cc1	22400 (active)
COCCn1c(C)cc(C2=NNC(=Nc3ccc(F)cc3)SC2)c1C	20800 (active)
CC12CCC(=O)C=C1CCC1C2C(O)CC2(C)C1CCC2(O)C(O)CO (stereo not drawn)	5610
Cc1cccc(C)c1-n1nnnc1C1(C)CCC(=O)N1CCOc1ccccc1 (stereo not drawn)	6150
CC1(C(=O)NS(=O)(=O)c2cccc(OC(F)F)c2)CCN1C(=O)COc1ccc(Cl)cc1 (stereo not drawn)	2870

Structure (SMILES)	fluorescence intensity
O=S1(=O)C[C@@H](N2CCN(CCO)CC2)[C@H](COCc2ccccc2)N1	4260
CCS(=O)(=O)Nc1ccc(C2=NN(S(=O)(=O)c3ccc(F)cc3)C(c3ccco3)C2)cc1 (stereo not drawn)	17100 (active)
COCCCNc1ccn2nc(-c3ccc(CC(C)C)cc3)cc2n1	3740
O=C1NC[C@H](CCCCN2C[C@H](Cc3ccc(O)cc3)N(CC3CCCCC3)C(=O)C2=O)N(CCc2ccccc2)C1=O	4980
CC(=O)Nc1cccc(-c2ccnc3c2CC(C)(C(=O)NCc2ccco2)O3)c1 (stereo not drawn)	3800
CCCC/C=C/c1cccc2nncn12	3130
Cn1c2c(c(=O)n(C)c1=O)[C@@H]1c3c(ccc4ccccc34)OC[C@@H]1CO2	3510
CCOC(=O)C1CCN(Cc2ccc(-c3ccccc3)cc2)CC1	3660
O=C(c1ccc(C(F)(F)F)cc1)N1CCC(=O)N([C@H](COCc2ccccc2)Cc2ccccc2)CC1	5850
CCOC(=O)C1CCN(Cc2nnc(-c3cccc(Br)c3)o2)CC1	3660
COCCn1c(=S)[nH]c2cc(C(=O)NCCc3ccc(OC)c(OC)c3)ccc2c1=O	22200 (active)
CCOc1ccc(S(=O)(=O)Nc2nccs2)cc1	4450
CCOC(=O)Nc1ccc2c(c1)N(C(=O)CCN1CCN(CCO)CC1)c1ccccc1CC2	5290
C=CCNC(=O)c1ccccc1SCc1c(C)noc1C	5700
CCOC(=O)c1c(NC(=O)CSc2nccc(=O)[nH]2)sc(C)c1C	4560
NS(=O)(=O)c1ccc(NS(=O)(=O)/C=C/c2ccccc2)cc1	7650
CCCn1nc(C(=O)N2CCCc3ccccc32)c2ccccc2c1=O	4370
C=CCn1c(SCCOc2ccc(OC)cc2)nnc1C(NC(=O)c1ccc(OC)cc1)C(C)C (stereo not drawn)	24400 (active)
COCCOC1CCN(C(=O)c2ccc(OC)c(OC3CCN(C(C)C)CC3)c2)CC1	5660
CCOC(=O)c1cnc(SCC(=O)Nc2ccccc2C(=O)OC)nc1N	4740
CCc1nc2c(OCc3ccc(Cl)cc3Cl)cccn2c1N(C)C(=O)C(C)C	4460
CN1C(=O)CC(N2CCN(c3ccccn3)CC2)C1=O (stereo not drawn)	20700 (active)
O=C(O)CCC(=O)N(Cc1cccs1)Cc1cccs1	9340
